The values below come from PubChem BioAssay (Tox21).

“And” between values parts separate entries of the source, which are not always exact repeats. Identical values can stand only once. Values without a mark were called inactive. Records with an inconclusive call do not appear. The source made the active and inactive calls. Unless noted, calls come from the whole dose curve; as a rule, active = well fitted curve in the direction sought with a large enough effect in the repeat runs; inconclusive = weak or mixed curves; inactive = no such curve, though single readings can be large; an effect the other way counts as inactive or inconclusive.

Assay [1] is described as follows: qHTS assay to test for compound auto fluorescence at 535 nm (green) in HEK293 cells (AID 720680). (In general: qHTS replaces the single test concentration by a dilution series.)
Assay [2] can be described thus: qHTS assay to test for compound auto fluorescence at 535 nm (green) in HEK293 cell free culture (AID 720682). A digest of the protocol: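 Fluorescein serves as the green reference fluorophore; each compound's intrinsic emission at 535 nm (excitation 485 nm) is reported as an equivalent amount of that dye, measured in serum-containing DMEM without cells.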
Assay [3] can be described thus: qHTS assay to test for compound auto fluorescence at 590 nm (red) in HEK293 cell free culture (AID 720683). The method, boiled down: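 Red-channel autofluorescence of compounds in culture medium (DMEM, 10% FBS), no cells, measured at 540/590 nm. Rose Bengal sodium is the reference fluorophore for equivalence.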
Assay [4] in a line: qHTS assay to test for compound auto fluorescence at 460 nm (blue) in HepG2 cell free culture (AID 720685). The method, boiled down: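 Compound (23 nL) or DMSO pinned into cell-free MEM with 10% FBS; blue fluorescence read at 405/460 nm excitation/emission, expressed as auto-fluorescence equivalency to triamterene.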
A short description of assay [5]: qHTS assay to test for compound auto fluorescence at 535 nm (green) in HepG2 cell free culture (AID 720686).
A short description of assay [6]: qHTS assay to test for compound auto fluorescence at 460 nm (blue) in HepG2 cells (AID 720687). A digest of the protocol: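 Blue-channel autofluorescence (Ex/Em 405/460 nm, triamterene-equivalent) was measured after 1 hr compound exposure at 37 C, 5% CO2. Cells were HepG2, plated overnight at 37 C in MEM plus 10% FBS.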
Assay [7] has as its target Glucocorticoid receptor (Homo sapiens) (UniProt P04150). Briefly: qHTS assay to identify small molecule agonists of the glucocorticoid receptor (GR) signaling pathway (AID 720691; active = well fitted activation curve with a large enough effect in the signal ratio in the repeat runs, not every such curve was filed as active; the % refers to the signal ratio). A digest of the protocol: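 Reporter read-out: fluorescence intensity following 2 h room-temperature LiveBLAzer B/G FRET substrate loading. Prior step: GR-bla HeLa cells held 4 h, then treated 18 h at 37 C.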

Assay [8] shares this target. Briefly: qHTS assay to identify small molecule antagonists of the glucocorticoid receptor (GR) signaling pathway (AID 720692; active = well fitted inhibition curve with a large enough effect in the signal ratio in the repeat runs, not every such curve was filed as active; the % refers to the signal ratio). A digest of the protocol:
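Dexamethasone (5 nM final) stimulated a stably integrated GRE-beta-lactamase reporter in HeLa cells during 18 h co-incubation with compounds; signal was quantified as fluorescence intensity of B/G FRET substrate after 2 h.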

The nature of assay [9]: qHTS assay to identify small molecule antagonists of the glucocorticoid receptor (GR) signaling pathway - cell viability counter screen (AID 720693). Note: nearly all actives have a fitted effect of over 55% in size.
A short description of assay [10]: qHTS assay for identifying genotoxic compounds that show differential cytotoxicity against isogenic chicken DT40 cell lines with known DNA damage response pathways - wild type cell line (AID 743012). Note: nearly all actives have a fitted effect of over 60% in size. Note: potency is the fitted concentration of half-maximal effect. The method, boiled down:
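Using parental DT40 (300 cells/well), compounds delivered in DMSO incubate 40 h at 37 C/5% CO2. CellTiter-Glo reagent then stands 30 min at room temperature, and luminescence gives cell viability.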

A short description of assay [11]: qHTS assay for identifying genotoxic compounds that show differential cytotoxicity against isogenic chicken DT40 cell lines with known DNA damage response pathways - Rev3 mutant cell line (AID 743014). Note: nearly all actives have a fitted effect of over 55% in size. Note: potency is the fitted concentration of half-maximal effect.
The nature of assay [12]: qHTS assay for identifying genotoxic compounds that show differential cytotoxicity against isogenic chicken DT40 cell lines with known DNA damage response pathways - Rad54/Ku70 mutant cell line (AID 743015). Note: nearly all actives have a fitted effect of over 60% in size. Note: potency is the fitted concentration of half-maximal effect.
Assay [13] can be described thus: qHTS assay to identify small molecule antagonists of the androgen receptor (AR) signaling pathway - cell viability counter screen (AID 743033; note: nearly all actives have a fitted effect of over 45% in size; note: potency is the fitted concentration of half-maximal effect).
Assay [14] is described as follows: qHTS assay to identify small molecule antagonists of the androgen receptor (AR) signaling pathway using the MDA cell line - cell viability counter screen (AID 743041; note: nearly all actives have a fitted effect of over 45% in size). A digest of the protocol:
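R1881-driven MDA-kb2 AR-luc cells, 3,000/well, were dosed with library compounds for 16 h; cell health came from CellTiter-Fluor fluorescence in the reporter wells.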

The nature of assay [15]: qHTS assay to identify small molecule antagonists of the thyroid receptor (TR) signaling pathway - cell viability counter screen (AID 743064). Note: nearly all actives have a fitted effect of over 50% in size. Note: potency is the fitted concentration of half-maximal effect. A digest of the protocol: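 Fluorescence from CellTiter-Fluor, added after 23.5 h exposure at 37 °C, reported viability of GH3.TRE-Luc cells co-treated with compound and 1 nM T3. Measured in the same wells as the luciferase TR readout.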

The nature of assay [16]: qHTS assay to test for compound auto fluorescence at 590 nm (red) in HepG2 cell free culture (AID 720684). A digest of the protocol:
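Plate contents were MEM with 10% FBS plus test compound or DMSO, no cells. Fluorescence was recorded with 540 nm excitation and 590 nm emission.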

Assay [17] can be described thus: qHTS assay to test for compound auto fluorescence at 460 nm (blue) in HEK293 cell free culture (AID 720681). The method, boiled down: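 Blue fluorescence (Ex 405/Em 460 nm, triamterene-equivalent) was read immediately after pin transfer of compound or DMSO into medium (DMEM, 10% FBS) without cells.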
In assay [18] the target is Androgen receptor (Homo sapiens) (UniProt P10275). The assay is described as follows: qHTS assay to identify small molecule agonists of the androgen receptor (AR) signaling pathway (AID 743036; active = well fitted activation curve with a large enough effect in the signal ratio in the repeat runs, with a control signal flat, not every such curve was filed as active; the % refers to the signal ratio). A digest of the protocol: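 Fluorescence from a beta-lactamase FRET substrate served as read-out in AR-UAS-bla GripTite HEK293 cells. Cells were treated with DMSO-dissolved compounds for 16 h at 37C, then with LiveBLAzer B/G substrate for 2 h at room temperature.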

Assay [19] shares this target. Briefly: qHTS assay to identify small molecule agonists of the androgen receptor (AR) signaling pathway using the MDA cell line (AID 743040; note: nearly all actives have a fitted effect of over 20% in size). The method, boiled down: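 After a 5 h incubation at 37C and 0% CO2, MDA-kb2 reporter cells were dosed with compounds in DMSO and kept 16 h under the same conditions. Luciferase activity was then read as luminescence with ONE-Glo.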

For assay [20] the target is unchanged. Briefly: qHTS assay to identify small molecule antagonists of the androgen receptor (AR) signaling pathway using the MDA cell line (AID 743042; note: nearly all actives have a fitted effect of over 55% in size). The method, boiled down: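 Antagonist mode: compounds plus R1881 agonist added to MDA-kb2 AR-luc cells, incubated 16 h at 37C. Luciferase reporter luminescence quantified, with multiplexed CellTiter-Fluor readout for cell viability.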

Sequence of Androgen receptor (Homo sapiens) (P10275 whole entry, looked up): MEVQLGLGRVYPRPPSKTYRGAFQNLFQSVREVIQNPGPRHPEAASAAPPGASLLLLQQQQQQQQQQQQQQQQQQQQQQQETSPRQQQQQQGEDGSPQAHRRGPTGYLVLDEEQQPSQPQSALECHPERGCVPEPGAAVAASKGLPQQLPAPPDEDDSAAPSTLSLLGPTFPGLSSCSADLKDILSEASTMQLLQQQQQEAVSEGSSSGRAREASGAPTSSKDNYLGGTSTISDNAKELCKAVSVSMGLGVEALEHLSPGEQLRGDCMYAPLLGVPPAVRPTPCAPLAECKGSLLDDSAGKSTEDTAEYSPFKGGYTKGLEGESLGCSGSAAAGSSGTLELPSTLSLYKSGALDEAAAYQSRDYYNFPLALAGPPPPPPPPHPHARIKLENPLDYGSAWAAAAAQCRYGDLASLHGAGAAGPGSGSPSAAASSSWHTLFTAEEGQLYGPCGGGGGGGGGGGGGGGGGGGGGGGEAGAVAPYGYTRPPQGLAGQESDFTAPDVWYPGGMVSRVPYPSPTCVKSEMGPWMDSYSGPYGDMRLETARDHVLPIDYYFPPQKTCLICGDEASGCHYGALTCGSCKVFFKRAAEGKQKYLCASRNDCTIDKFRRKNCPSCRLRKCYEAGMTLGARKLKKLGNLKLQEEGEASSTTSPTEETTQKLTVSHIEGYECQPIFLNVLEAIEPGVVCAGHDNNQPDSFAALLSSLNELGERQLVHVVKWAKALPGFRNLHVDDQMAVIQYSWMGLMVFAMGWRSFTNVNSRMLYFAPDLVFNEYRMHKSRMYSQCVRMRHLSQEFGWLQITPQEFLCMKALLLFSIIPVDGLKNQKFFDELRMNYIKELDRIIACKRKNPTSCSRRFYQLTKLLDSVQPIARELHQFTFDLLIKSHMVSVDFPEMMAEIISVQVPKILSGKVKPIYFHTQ
Sequence of Glucocorticoid receptor (Homo sapiens) (P04150 whole entry, looked up): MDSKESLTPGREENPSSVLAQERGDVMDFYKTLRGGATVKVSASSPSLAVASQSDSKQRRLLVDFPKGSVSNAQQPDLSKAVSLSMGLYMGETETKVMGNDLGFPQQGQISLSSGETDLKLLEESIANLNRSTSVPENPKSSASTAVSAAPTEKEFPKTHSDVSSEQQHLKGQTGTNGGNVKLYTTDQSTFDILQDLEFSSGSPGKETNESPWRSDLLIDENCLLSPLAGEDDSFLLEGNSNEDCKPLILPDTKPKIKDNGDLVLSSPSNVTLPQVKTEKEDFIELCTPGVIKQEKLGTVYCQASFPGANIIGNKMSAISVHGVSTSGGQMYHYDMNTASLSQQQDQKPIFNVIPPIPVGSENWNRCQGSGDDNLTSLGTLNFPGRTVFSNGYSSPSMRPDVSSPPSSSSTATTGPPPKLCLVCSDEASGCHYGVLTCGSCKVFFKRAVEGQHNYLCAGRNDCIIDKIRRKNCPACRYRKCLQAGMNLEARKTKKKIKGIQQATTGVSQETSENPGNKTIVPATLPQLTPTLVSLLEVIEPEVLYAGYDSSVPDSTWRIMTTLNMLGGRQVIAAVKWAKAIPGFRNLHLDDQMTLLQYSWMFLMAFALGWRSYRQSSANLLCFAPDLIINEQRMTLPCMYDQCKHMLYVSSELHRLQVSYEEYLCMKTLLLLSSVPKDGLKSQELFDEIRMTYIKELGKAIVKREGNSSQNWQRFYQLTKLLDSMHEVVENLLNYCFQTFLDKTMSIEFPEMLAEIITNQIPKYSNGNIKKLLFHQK

As for `CC(O)CN` (stereo not given), the compound was called inactive in [1], in assay [2], in assay [3], in assay [4], in [5] and in [6]. The Potency result in [7], in assay [8], in assay [9], in [10], in assay [11] and in [12] was “inactive” in each case. The Potency entry in assay [13], in assay [14] and in assay [15] was “inactive” throughout.

Turning to `O=C(OCCOCCOCCOC(=O)c1ccccc1)c1ccccc1`, the call in [1], in assay [2], in assay [3], in assay [16], in assay [4] and in assay [5] was inactive. In addition, in assay [6], the compound was called inactive. The Potency entry in [7], in assay [8], in assay [9], in assay [14] and in assay [15] was “inactive” throughout.

`CC1=C(C)C(=O)C(C(CCCCCC(=O)O)c2ccccc2)=C(C)C1=O` (stereo not given): the outcome in assay [1], in assay [2], in assay [3], in [16], in assay [4] and in [5] was inactive. The compound was classed as inactive in assay [6]. Further, the Potency result in assay [7], in [8], in assay [9], in [10], in assay [11] and in assay [12] was “inactive” each time. Besides, the Potency entry in [13] and in assay [14] was “inactive” throughout.

`COc1cccc([C@H](O)C2CCN(CCc3ccc(F)cc3)CC2)c1OC`: the call in [1], in assay [2], in [3], in [16], in assay [4] and in [5] was inactive. Moreover, the call in assay [6] was inactive. The Potency entry in assay [9], in assay [13] and in [14] was “inactive” each time. Besides, the Potency in assay [10] is 27.3 µM (active); in assay [11] it was 1.72 µM (active); in assay [12] it was 4.33 µM (active).

As for `O=C(O)c1ccccc1[N+](=O)[O-]`, the compound was called inactive in assay [1], in [2], in assay [3], in assay [16], in assay [4] and in [5]. The outcome in assay [6] was inactive. Also, the Potency entry in assay [7], in assay [8], in assay [10], in assay [11], in assay [12] and in assay [14] was “inactive” each time. In addition, the Potency entry in [15] was “inactive”.

As for `Nc1ccc(F)cc1F`, the Potency result in [17], in assay [7], in assay [8], in assay [9], in [10] and in [11] was “inactive” throughout. The Potency entry in assay [12], in [13], in assay [14], in assay [20] and in [15] was “inactive” throughout. Also, the call in assay [2], in [3], in assay [16], in assay [4], in assay [5] and in assay [6] was inactive. Moreover, the result in [18] and in assay [19] was inactive.

Turning to `COc1ccc(/C=C/c2cc(OC)cc(=O)o2)cc1`, the outcome in assay [1], in assay [2], in [3], in [16], in assay [4] and in assay [5] was inactive. Also, the outcome in assay [6] was inactive. Moreover, the Potency entry in assay [9], in [10], in assay [11], in assay [12], in assay [13] and in assay [14] was “inactive” each time.

`CC(=O)Nc1ccn(C2COC(COC(=O)c3ccccc3)O2)c(=O)n1` (stereo not given): the compound was classed as inactive in [1], in assay [2], in [3], in assay [16], in [4] and in assay [5]. In addition, the result in assay [6] was inactive. Also, the Potency result in assay [9], in assay [13], in assay [14] and in assay [15] was “inactive” throughout. Also, the Potency in assay [10] was 9.44 µM (active); in [11], 13.3 µM (active); in assay [12] it was 11.9 µM (active).

On to `CCc1ccc2c(c1)C(=O)c1ccccc1C2=O`, for which the compound was called inactive in [1], in assay [2], in [3], in assay [16], in [4] and in assay [5]. Besides, the outcome in [6] was inactive. The Potency entry in assay [9], in assay [10], in [12], in assay [13] and in [15] was “inactive” throughout.

`O=C(NC1CCN(CCc2c[nH]c3ccccc23)CC1)c1ccccc1`: the outcome in assay [1], in assay [2], in assay [3], in [16], in [4] and in [5] was inactive. Besides, the outcome in assay [6] was inactive. Besides, the Potency result in assay [9], in assay [13] and in [14] was “inactive” in each case. The Potency in [10] is 23.7 µM (active); in assay [11], 33.5 µM (active); in assay [12], 29.8 µM (active); in assay [15], 26.6 µM (active).

Consider `CCCC1CCCC(=O)O1` (stereo not given), for which the Potency entry in [17], in assay [7], in assay [8], in assay [9], in assay [10] and in [11] was “inactive” each time. Further, the Potency result in assay [12], in [13], in assay [14] and in assay [15] was “inactive” each time. The call in assay [2], in assay [3], in [16], in [4], in assay [5] and in assay [6] was inactive.

On to `O=C1c2ccccc2C(=O)C1c1ccc2ccccc2n1`, for which the compound was called inactive in assay [1], in assay [2], in assay [3], in [16], in assay [4] and in assay [5]. For the same compound, the result in assay [6] was inactive. Moreover, the Potency entry in [7], in assay [8], in assay [9], in assay [11], in [13] and in assay [14] was “inactive” each time. Also, the Potency result in [15] was “inactive”. In addition, the Potency in [12] is 1.91 µM (active).

Consider `O=P(c1ccccc1)(c1ccccc1)c1ccccc1`, for which the outcome in assay [1], in assay [2], in [3], in assay [16], in [4] and in [5] was inactive. In addition, in assay [6], the compound was classed as inactive. In addition, the Potency entry in assay [9], in [13], in assay [14] and in [15] was “inactive” in each case. Besides, the Potency in assay [11] and in assay [12] was 61.1 µM (active) throughout.

With `O=[N+]([O-])c1ccc(Cl)cc1Cl`, the outcome in assay [1], in assay [2], in assay [3], in [16], in [4] and in assay [5] was inactive. The outcome in assay [6] was inactive. The Potency result in [7], in assay [8], in assay [9], in assay [10], in assay [11] and in [12] was “inactive” throughout. Also, the Potency entry in assay [13], in [14] and in assay [15] was “inactive” each time.

Regarding `C=C[Si](OCC)(OCC)OCC`, the compound was classed as inactive in assay [1], in assay [2], in assay [3], in assay [16], in assay [4] and in [5]. The compound was classed as inactive in assay [6]. The Potency entry in assay [7], in [8], in [9], in assay [10], in assay [11] and in assay [12] was “inactive” throughout. The Potency result in assay [13], in assay [14] and in [15] was “inactive” in each case.

Regarding `CC(C)C[C@H](NC(=O)[C@H](Cc1ccccc1)NC(=O)c1cnccn1)B(O)O`, the outcome in [1], in assay [2], in assay [3], in assay [16], in assay [4] and in [5] was inactive. Further, in [6], the result was inactive. Besides, the Potency entry in [7] was “inactive”. The Potency is 13.3 nM (active) and 11.9 nM (active) in assay [10]; 13.3 nM (active) and 9.4 nM (active) in assay [11]; 11.9 nM (active) and 10.6 nM (active) in assay [12]; 7.6 nM (active) in assay [13]; 18.8 nM (active) and 11.9 nM (active) in assay [15].
